Values joined by “and” are separate entries in the source; they are usually repeats but may differ in a detail not shown here. Equal entries are not always repeated. Results filed as inconclusive are left out. Some compounds were tested as several samples or in several runs, with calls that do not always agree. Active and inactive are the calls of the source. Unless noted, calls come from the whole dose curve; as a rule, active = well fitted curve in the direction sought with a large enough effect in the repeat runs; inconclusive = weak or mixed curves; inactive = no such curve, though single readings can be large; an effect the other way counts as inactive or inconclusive.

Assay [1] deals with Luciferin 4-monooxygenase (Photinus pyralis) (UniProt P08659). The assay is described as follows: qHTS assay to identify small molecule inhibitors of firefly luciferase (AID 1224835). Note: nearly all actives have a fitted effect of over 25% in size. Note: potency is the fitted concentration of half-maximal effect. The method in brief: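 Biochemical qHTS: compounds run as interplate titrations against purified firefly enzyme, with D-luciferin and ATP each at its KM concentration. Light output recorded by CCD imaging.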

A short description of assay [2]: qHTS assay to identify small molecule agonists of the constitutive androstane receptor (CAR) signaling pathway - cell viability counter screen (AID 1224836). Note: nearly all actives have a fitted effect of over 45% in size. Note: potency is the fitted concentration of half-maximal effect. The method, boiled down:
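Counter screen multiplexed with the CAR reporter readout: HepG2 cells co-transfected with hCAR and the CYP2B6-2.2kb construct receive a 15-concentration compound series and 0.75 uM PK11195 (final), then CellTiter-Fluor fluorescence is read after 23 h.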

Assay [3] can be described thus: qHTS assay to identify small molecule antagonists of the constitutive androstane receptor (CAR) signaling pathway - cell viability counter screen (AID 1224837). Note: nearly all actives have a fitted effect of over 45% in size. Note: potency is the fitted concentration of half-maximal effect. The method, boiled down:
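To flag cytotoxic false antagonists, HepG2 hCAR/CYP2B6-2.2kb cells were treated 23 hr with 15-concentration compound series and 50 nM CITCO at 37 C/5% CO2; CellTiter-Fluor fluorescence was the measured end point.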

Assay [4] addresses Nuclear receptor subfamily 1 group I member 3 (Homo sapiens) (UniProt Q14994). Briefly: qHTS assay to identify small molecule antagonists of the constitutive androstane receptor (CAR) signaling pathway (AID 1224838).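 Note: HepG2 cells stably expressing hCAR with CYP2B6 luciferase reporter stimulated by CITCO; nearly all actives have a fitted effect of over 40% in size.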 Note: potency is the fitted concentration of half-maximal effect. The method in brief:
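Human hepatoma HepG2 cells expressing hCAR and a CYP2B6 promoter (2.2 kb) luciferase construct; compound titration (15 points) with 50 nM CITCO final, 24 h at 37 C/5% CO2; luminescence via ONE-Glo after 30 min at room temperature.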

The target is the same in assay [5]. The assay is described as follows: qHTS assay to identify small molecule agonists of the constitutive androstane receptor (CAR) signaling pathway (AID 1224839). For activation: % is set by controls: 0 for no effect and ±100 for the full control effect. Note: nearly all actives have a fitted effect of over 15% in size. Note: potency is the fitted concentration of half-maximal effect. The method, boiled down:
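A 15-concentration quantitative screen uses HepG2 cells co-transfected stably with human CAR and CYP2B6-2.2kb reporter. Treatment lasts 24 h with 0.75 uM PK11195 final present; ONE-Glo luminescence is the signal.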

The nature of assay [6]: qHTS assay to identify small molecule antagonists of the estrogen related receptor signaling pathway with the pleiotropic PPARgamma coactivator (PGC) from Tox21 10K library - cell viability counter screen (AID 1224840; active = well fitted cell-killing curve with a large enough effect in the repeat runs, not every such curve was filed as active; note: nearly all actives have a fitted effect of over 40% in size; note: potency is the fitted concentration of half-maximal effect). The method, boiled down: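 Seeded PGC/ERR cells (2,000/well, 6 h, 37 C/5% CO2) get compound by pin tool; 17.5 h incubation at 37 C; CellTiter-Fluor added, 30 min, fluorescence measured.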

Assay [7] deals with Thyrotropin receptor (Homo sapiens) (UniProt P16473). The assay is described as follows: qHTS assay to identify small molecule agonists of the thyroid stimulating hormone receptor (TSHR) signaling pathway (AID 1224843; calls by dose curve; note: % is set by controls: 0 for no effect and ±100 for the full control effect; nearly all actives have a fitted effect of over 45% in size). The method, boiled down: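 HEK293/TSHR, 800 cells/well; cpd 30 min RT; add cAMP-d2 + anti-cAMP-cryptate, 1 h RT; fluorescence read on plate reader. 15-pt titration, n=3.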

Assay [8] can be described thus: qHTS assay to identify small molecule agonists of the hypoxia (HIF-1) signaling pathway - cell viability counter screen (AID 1224844; calls by dose curve; note: % is set by controls: 0 for no effect and ±100 for the full control effect; nearly all actives have a fitted effect of over 50% in size). The method, boiled down:
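HRE-bla ME-180; 0.5% dFBS; cpd 17 h, 37C, 5% CO2; CellTiter-Glo lum., 30 min RT, post-FRET read, same wells.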

Assay [9] in a line: qHTS assay to identify small molecule agonists of H2AX (AID 1224845; active = well fitted activation curve with a large enough effect in the signal ratio in the repeat runs, not every such curve was filed as active; the % refers to the signal ratio; note: % is set by controls: 0 for no effect and ±100 for the full control effect). The method, boiled down:
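Wild-type CHO-K1 cells, plated overnight, exposed 3hr at 37C to 15 concentrations (0.76% DMSO final). Lysed, then HTRF anti-pH2AX (S139) cryptate and anti-H2AX-d2 antibodies, 24 hr room temperature; 665/620 nm emission read.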

A short description of assay [10]: qHTS RealTime-Glo MT Cell Viability Assay in HepG2 cells - 24 hour (AID 1224867). Note: % is set by controls: 0 for no effect and ±100 for the full control effect; nearly all actives have a fitted effect of over 50% in size. The method, boiled down:
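qHTS, HepG2, 600 cells/well, RealTime-Glo (NanoLuc + prosubstrate) added with cells; 5 h preincubation; DMSO compound addition; 37 C; luminescence at 0/8/16/24/32/40 h.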

Assay [11] is described as follows: qHTS RealTime-Glo MT Cell Viability Assay in HEK293 cells - 32 hour (AID 1224868). Note: nearly all actives have a fitted effect of over 50% in size. Note: potency is the fitted concentration of half-maximal effect. The method, boiled down:
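Assay medium contained NanoLuc luciferase plus cell-permeant prosubstrate, added with HEK293 cells at 600 cells/well. After 5 h at 37 C/5% CO2 compounds were added; plates stayed at 37 C for 40 h with serial luminescence reads.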

Assay [12] can be described thus: A CellTox Green Cytotoxicity Assay to monitor cytotoxicity in HEK293 cells - 0 hour (AID 1224869). Note: % is set by controls: 0 for no effect and ±100 for the full control effect; nearly all actives have a fitted effect of over 50% in size. The method in brief:
(§1)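 Tox21 screen in HEK293: membrane-impermeant cyanine dye fluoresces on binding dead-cell DNA; compound pinned 5 h post-seeding, plates held at 37 C, signal read repeatedly through 40 h.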

Assay [13] can be described thus: A CellTox Green Cytotoxicity Assay to monitor cytotoxicity in HEK293 cells - 40 hour (AID 1224871). Note: % is set by controls: 0 for no effect and ±100 for the full control effect; nearly all actives have a fitted effect of over 45% in size. The method, boiled down: as §1
Assay [14] in a line: qHTS assay to identify small molecule agonists of the hypoxia (HIF-1) signaling pathway (AID 1224846; active = well fitted activation curve with a large enough effect in the signal ratio in the repeat runs, not every such curve was filed as active; the % refers to the signal ratio; note: % is set by controls: 0 for no effect and ±100 for the full control effect). The method in brief:
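Reporter induction in HRE-bla ME-180 cells is taken as agonism: cells sit 5 hrs after plating, receive compounds or DMSO only, incubate 17 hrs at 37C under 5% CO2, and are loaded with CCF4-AM for beta-lactamase FRET measurement.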

Assay [15] can be described thus: qHTS assay to identify small molecule agonists of H2AX - cell viability counter screen (AID 1224847; calls by dose curve; note: nearly all actives have a fitted effect of over 30% in size; note: potency is the fitted concentration of half-maximal effect). The method, boiled down:
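We seed wild-type CHO-K1 cells overnight, treat them for 3 hr at 37C with compounds in 15-concentration series, and quantify remaining viability by CellTiter-Glo luminescence.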

A short description of assay [16]: qHTS assay to identify small molecule antagonists of the estrogen related receptor signaling pathway with the pleiotropic PPARgamma coactivator (PGC) from Tox21 10K library (AID 1224841; call rule not given here). The method in brief: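 Test chemicals dissolved in DMSO were applied to pre-incubated (6 h) PGC/ERR cells at 2,000 cells/well for an 18 h, 37 C treatment; reporter luminescence was then read using One-Glo.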

A short description of assay [17]: qHTS assay to identify small molecule agonists of the estrogen related receptor signaling pathway with the pleiotropic PPARgamma coactivator (PGC) from Tox21 10K library (AID 1224842). Note: % is set by controls: 0 for no effect and ±100 for the full control effect; nearly all actives have a fitted effect of over 15% in size. The method in brief:
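PGC/ERR reporter cell line, 2,000 cells per well, incubated 6 h at 37 C before 23 nL compound in DMSO was added. After 18 h at 37 C, One-Glo luminescence read following 30 min at room temperature.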

Assay [18] can be described thus: qHTS assay to identify small molecule antagonists of the estrogen related receptor (ERR) signaling pathway from Tox21 library (AID 1224848). Note: nearly all actives have a fitted effect of over 50% in size. Note: potency is the fitted concentration of half-maximal effect. The method in brief:
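Compounds dissolved in DMSO are pin-transferred onto ERR reporter cells (2,000 per well) that have settled for 6 h at 37 C. Plates then incubate 18 h at 37 C before ONE-Glo luciferase reagent and a luminescence read 30 min later.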

The nature of assay [19]: qHTS assay to identify small molecule agonists of the estrogen related receptor (ERR) signaling pathway from Tox21 library (AID 1224849; calls by dose curve; note: % is set by controls: 0 for no effect and ±100 for the full control effect; nearly all actives have a fitted effect of over 15% in size). To be noted: ERR reporter cell line, ONE-Glo luciferase, 18 h. The method, boiled down: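 Tox21 compounds tested for ERR agonism in an NTP reporter cell line: 18 h treatment at 37 C, then ONE-Glo luminescence.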
Assay [20] can be described thus: qHTS RealTime-Glo MT Cell Viability Assay in HepG2 cells - 40 hour (AID 1224870). The method in brief:
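HepG2 cells (600/well) mixed with RealTime-Glo MT reagent, settled 5 h at 37 C/5% CO2 before compound addition. Nonlytic NanoLuc luminescence from viable-cell prosubstrate reduction read repeatedly during 40 h treatment at 37 C.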

Chain of Thyrotropin receptor (Homo sapiens) (P16473 whole entry, looked up): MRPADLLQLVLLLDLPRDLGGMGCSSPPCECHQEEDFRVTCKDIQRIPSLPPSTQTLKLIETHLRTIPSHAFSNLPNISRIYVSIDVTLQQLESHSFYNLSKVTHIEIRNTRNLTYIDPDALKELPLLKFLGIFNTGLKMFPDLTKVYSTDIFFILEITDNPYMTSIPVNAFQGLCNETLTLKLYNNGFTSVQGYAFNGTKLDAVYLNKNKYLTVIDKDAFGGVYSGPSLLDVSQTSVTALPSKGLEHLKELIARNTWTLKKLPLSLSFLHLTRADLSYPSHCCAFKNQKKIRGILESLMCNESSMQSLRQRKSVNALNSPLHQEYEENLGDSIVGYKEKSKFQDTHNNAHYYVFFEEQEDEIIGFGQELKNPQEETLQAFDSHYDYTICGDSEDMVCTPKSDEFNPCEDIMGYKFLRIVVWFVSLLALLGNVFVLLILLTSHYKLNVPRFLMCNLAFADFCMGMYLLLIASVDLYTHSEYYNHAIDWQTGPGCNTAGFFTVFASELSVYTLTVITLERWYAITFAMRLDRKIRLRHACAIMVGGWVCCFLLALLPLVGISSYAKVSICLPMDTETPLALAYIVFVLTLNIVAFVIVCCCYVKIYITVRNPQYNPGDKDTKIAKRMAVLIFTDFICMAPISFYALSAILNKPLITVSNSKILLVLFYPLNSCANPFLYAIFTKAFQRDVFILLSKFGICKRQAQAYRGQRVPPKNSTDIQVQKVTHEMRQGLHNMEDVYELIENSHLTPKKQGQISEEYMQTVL
Chain of Luciferin 4-monooxygenase (Photinus pyralis) (P08659 whole entry, looked up): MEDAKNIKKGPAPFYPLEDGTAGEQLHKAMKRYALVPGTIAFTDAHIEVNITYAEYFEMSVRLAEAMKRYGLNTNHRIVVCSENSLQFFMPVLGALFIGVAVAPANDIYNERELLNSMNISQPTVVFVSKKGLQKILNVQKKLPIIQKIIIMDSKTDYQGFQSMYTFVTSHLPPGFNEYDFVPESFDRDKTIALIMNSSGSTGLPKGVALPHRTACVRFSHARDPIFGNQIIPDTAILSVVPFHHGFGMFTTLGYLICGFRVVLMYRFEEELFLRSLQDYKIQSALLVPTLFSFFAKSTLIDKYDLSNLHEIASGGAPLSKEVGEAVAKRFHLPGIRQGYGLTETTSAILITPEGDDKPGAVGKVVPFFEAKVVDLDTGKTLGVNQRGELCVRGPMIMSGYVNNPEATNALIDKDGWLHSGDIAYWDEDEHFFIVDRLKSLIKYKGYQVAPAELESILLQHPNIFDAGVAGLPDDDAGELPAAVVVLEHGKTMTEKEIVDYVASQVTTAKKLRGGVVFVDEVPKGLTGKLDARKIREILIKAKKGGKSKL
Chain of Nuclear receptor subfamily 1 group I member 3 (Homo sapiens) (Q14994 whole entry, looked up): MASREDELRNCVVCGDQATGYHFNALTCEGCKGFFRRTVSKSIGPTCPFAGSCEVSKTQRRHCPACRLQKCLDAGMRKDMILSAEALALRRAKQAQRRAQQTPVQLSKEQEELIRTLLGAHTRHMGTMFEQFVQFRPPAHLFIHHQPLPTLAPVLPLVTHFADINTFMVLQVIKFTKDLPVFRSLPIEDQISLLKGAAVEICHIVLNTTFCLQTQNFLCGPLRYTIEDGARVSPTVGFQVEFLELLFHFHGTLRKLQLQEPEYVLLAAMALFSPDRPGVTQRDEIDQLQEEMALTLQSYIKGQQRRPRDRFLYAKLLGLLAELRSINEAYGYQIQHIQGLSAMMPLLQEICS

Take `Cc1cccc(N(C)C(=S)Oc2ccc3ccccc3c2)c1`: the Potency result in [1], in assay [2], in [3], in assay [4], in assay [6] and in [7] was “inactive” in each case. Also, the Potency result in [8], in assay [10], in [11], in assay [12] and in assay [13] was “inactive” each time. Besides, the Potency in assay [5] is 27.3 µM (active) and 26.6 µM (active). In [9], the compound was called inactive.

`O=Cc1ccccc1O`: the Potency entry in assay [1], in assay [2], in assay [3], in assay [4], in assay [5] and in assay [6] was “inactive” throughout. The Potency result in assay [7], in assay [8], in assay [14], in assay [15], in [10] and in assay [11] was “inactive” in each case. For the same compound, in assay [13], the Potency entry is “inactive”.

Consider `CCC(C)(O)CCCC(C)C` (stereo not given), for which the Potency result in assay [1], in assay [2], in assay [3], in assay [4], in assay [5] and in [6] was “inactive” each time. Moreover, the Potency entry in assay [7], in assay [8], in [14], in assay [10], in assay [11] and in [12] was “inactive” each time. For the same compound, in assay [13], the Potency result is “inactive”. For the same compound, the compound was classed as inactive in assay [9].

On to `O=C(Nc1ccc([N+](=O)[O-])cc1Cl)c1cc(Cl)ccc1O`, for which the Potency was 399 nM (active) and 301 nM (active) in assay [1]; 6.86 µM (active) and 4.61 µM (active) in assay [2]; 5.45 µM (active) and 3.26 µM (active) in assay [3]; “inactive and 4.11 µM (active)” in assay [4]; 1.54 µM (active) and 820 nM (active) in [5]; 2.73 µM (active) in assay [6]. For the same compound, in [11], the Potency is 3.47 µM (active) and 928 nM (active). For the same compound, the Potency result in assay [7] and in [10] was “inactive” throughout. Besides, the call in assay [9] was inactive.

`S=C(NC1CCCCC1)NC1CCCCC1`: the Potency entry in assay [1], in assay [2], in [3], in assay [5], in [17] and in [7] was “inactive” in each case. Further, the Potency result in [14], in assay [15], in assay [10], in assay [12], in [20] and in assay [13] was “inactive” throughout. Also, the Potency in assay [4] was 13.4 µM (active) and 8.63 µM (active); in [16], 23.9 µM (active) and 21.7 µM (active); in [18], 15.1 µM (active) and inactive; in assay [11], 15.2 µM (active) and 21.9 µM (active). Further, the activity change, positive = activation in assay [19] (at 92.4 µM (top of the series)) was -59.4% (inactive) and -64.8% (inactive).

In the case of `CCCCCCCCCC(=O)OC`, the Potency result in assay [1], in assay [2], in [3], in assay [4], in [5] and in assay [6] was “inactive” throughout. In addition, the Potency result in assay [7], in assay [8], in assay [14], in assay [10], in assay [11] and in assay [20] was “inactive” each time.

As to `C#C[C@]1(O)CC[C@H]2[C@@H]3CCC4=Cc5oncc5C[C@]4(C)[C@H]3CC[C@@]21C`, the Potency entry in assay [1], in assay [2], in assay [3], in assay [4], in assay [17] and in [8] was “inactive” in each case. Moreover, the Potency entry in [12] is “inactive”. The Potency in [6] is 48.6 µM (active) and inactive; in [16] it was 24.3 µM (active) and 23.7 µM (active); in assay [15], 89.8 µM (active); in assay [18] it was 24.3 µM (active) and 23.7 µM (active). Further, the activity change, positive = activation in [19] (at 42.5 µM (top of the series)) is -54.8% (inactive); in assay [19] (at 92.4 µM (top of the series)) it was -70.8% (inactive).

With `COc1ccc(C(=O)CC(=O)c2ccc(C(C)(C)C)cc2)cc1`, the Potency in assay [1] was 13.6 µM (active) and inactive; in [11], 29.6 µM (active) and inactive. Moreover, the Potency result in [2], in assay [3], in assay [4], in [5], in assay [6] and in [7] was “inactive” each time. The Potency result in [8], in assay [14], in [10], in [12] and in assay [20] was “inactive” throughout.

(Values after PubChem BioAssay (Tox21).)
